Results taken from PubChem BioAssay AID720532 (National Center for Advancing Translational Sciences (NCATS), 2013).
Where “and” joins values, the source holds several entries; their conditions need not be identical. Equal values may be shown once. About 1,200 (6.7%) of roughly 18,000 compounds were called active. Another 16% or so got no clear call; they are omitted. Many of the other results were omitted from the sample, so actives are more common in it than they were. Values without a mark were called inactive. Calls follow the shape of the full dose curve; tested in HEK293 cells.

experiment: qHTS for Inhibitors of binding or entry into cells for Marburg Virus; settings: Marburg virus pseudotype entry/binding inhibition, cell-based; series mostly up to 49.2 µM; activity change, negative = inhibition: at the top concentration
% is scaled to controls: 0 for no effect and ±100 for the full control effect; potency is read from the fitted curve at half-maximal effect.

| Structure (SMILES) | activity change, negative = inhibition | Potency |
| --- | --- | --- |
| COc1ccc2nccc(C(=O)O)c2c1 | 2.51% [at 17.8 µM] |  |
| CCCCN1CC(CO)Oc2cccc(F)c2S1(=O)=O (stereo not drawn) | 23.1% |  |
| C=C(C(C)=O)C(O)c1ccc([N+](=O)[O-])cc1 (stereo not drawn) | inactive |  |
| CCC(=O)C[C@@H](NC(=O)OC)c1ccccc1 | -1.71% [at 8.59 µM] |  |
| Cc1cccc([C@H]2[C@@H]3C=CC[C@@H](C)[C@@H]3C(=O)N2Cc2ccccc2)c1 | -5.81% |  |
| CC(C)[C@H]1COCCS(=O)(=O)N1Cc1ccccc1-c1cccc2c1sc1ccccc12 | -18.2% |  |
| CCC(C)(C)N=C(NC#N)Nc1cccnc1 | 19.6% |  |
| Fc1ccc(Cl)cc1-c1nc(Nc2ccncc2)c2nccnc2n1 | inactive |  |
| CCCCN1CC(COc2ccccc2)Oc2cccc(F)c2S1(=O)=O (stereo not drawn) | 21.2% |  |
| N#Cc1c(Cl)c(Cl)c(Cl)c(C#N)c1Cl |  | 1.12 µM (active) |
| N#Cc1cccc(CS(=O)(=O)c2nnnn2-c2cc(C(F)(F)F)cc(C(F)(F)F)c2)c1 | -6.48% |  |
| C[C@H]1[C@H](c2ccccc2)Oc2cc(Br)ccc2S(=O)(=O)N1Cc1cccc(F)c1 | -22.6% |  |
| C[C@H]1Cc2c(COc3ccccc3)nc3c(c2CO1)CN(C(=O)Nc1cccc(C#N)c1)CC3 | 2.49% [at 8.59 µM] and 20.7% [at 8.59 µM] |  |
| COc1cc2c(c(OC)c1OC)CC(C)=C(C)CC2NC(=O)C(F)(F)F (stereo not drawn) | -9.07% [at 8.59 µM] |  |
| CC[N+](C)(CC)CCC[n+]1c(-c2ccccc2)c2cc(N)ccc2c2ccc(N)cc21 |  | 7.08 µM (active) and 2.82 µM (active) |
| CC(=O)OC[C@H]1O[C@H](C#Cc2ccccc2)C=C[C@@H]1OC(C)=O | 21% [at 8.59 µM] |  |
| C=C1/C(=C\C=C2\CCCC3(C)C2CCC3C(C)/C=C/C(O)C2CC2)CC(O)CC1O (stereo not drawn) | -5.17% |  |
| NNc1nnc(Cc2ccncc2)c2ccccc12 |  | 11.2 µM (active) |
| C=CCOC(=O)C(=C)C | 9.41% |  |
| COc1ccc(CC(N)C(=O)NC2C(O)[C@H](n3cnc4c(N(C)C)ncnc43)O[C@@H]2CO)cc1 (stereo partly drawn) |  | 3.98 µM (active) |
| O=c1cc(-c2ccc(O)cc2)oc2c(-c3cc(-c4cc(=O)c5c(O)cc(O)cc5o4)ccc3O)c(O)ccc12 | 19.1% |  |
| CCCCOCC1CN(CCCC)S(=O)(=O)c2c(Oc3ccc(F)cc3)cccc2O1 (stereo not drawn) | -22.2% |  |
| CC12C=C(C=Cc3ccc(F)cc3)C(C)(C1)C(c1ccc(F)cc1)CC2=O (stereo not drawn) | 8.67% [at 8.59 µM] |  |
| CCC(C(=O)OCCN(CC)CC)c1ccccc1 (stereo not drawn) | 2.21% |  |

| Structure (SMILES) | activity change, negative = inhibition | Potency |
| --- | --- | --- |
| COc1ccc2c(c1)O[C@@H](c1ccc3c(c1)OCO3)[C@H](OC(=O)NCCc1ccc(OC)c(OC)c1)C2=O | -0.0132% |  |
| C=CCN1C(=O)N(Cc2ccccc2)c2ccccc2S1(=O)=O | 11% |  |
| CC[C@@H]1CN2CC[C@@H]1C[C@H]2[C@H](O)c1ccnc2ccc(OC)cc12 |  | 31.6 µM (active) |
| COc1ccc(-c2nc3c(c4c2C[C@H](c2ccccc2)OC4)CN(C(=O)c2ccco2)CC3)c(C)c1 | 13.2% [at 8.59 µM] |  |
| CC1=C2[C@@H](O)[C@H]([C@@H](C)C(=O)NCCC(C)C)CC[C@@]2(C)C=CC1=O | 12.8% |  |
| Cc1ccccc1-c1ccc(C(=O)O)s1 | 50.9% [at 107 µM] |  |
| CCOC(OCC)OCC | 4.67% |  |
| COC(=O)Nc1nc2ccc(Oc3ccc(NC(=O)Nc4cccc(Cl)c4)cc3)cc2[nH]1 |  | 4.99 µM (active) |
| O=S(O)S(=O)(=O)O | 2.36% |  |
| COC(=O)C1=C(C)N(Cc2ccccc2)C(=NCCc2ccc([N+](=O)[O-])cc2)NC1c1cccc(F)c1 (stereo not drawn) | 9.24% [at 8.59 µM] |  |
| O=C(Nc1cccc(C(=O)N2CCCC2)c1)c1ccccc1 | 18.3% |  |
| O=C(C(=O)N1CCOc2ccc(CN3CCN(Cc4ccccn4)CC3)cc2C1)c1ccccc1 | -10.7% |  |
| CCCN(C/C=C/I)C1CCc2ccc(O)cc2C1 (stereo not drawn) | -4.11% |  |
| COc1ccc(C2=C(N3CCc4ccccc43)C(=O)NC2=O)cc1 | 28.3% |  |
| CC/C=C\C/C=C\C/C=C\C/C=C\C/C=C\C/C=C\CCC(=O)NCCc1ccc(O)c(O)c1 | 11.2% |  |
| O=c1c(CN2CCOc3ccc(CN4CCC(Oc5cccnc5)CC4)cc3C2)coc2ccccc12 |  | 11.2 µM (active) |
| C[C@@H]1C(c2ccccc2)=Cc2[nH]c(=O)[nH]c2C[C@@H]1C(=O)N1CCCC1 | 7.81% [at 8.59 µM] |  |
| C=CCC(C)(O)c1ccco1 (stereo not drawn) | 0.192% |  |
| CC(=O)OC[C@H]1O[C@H](C#CC2=CCCCC2)C=C[C@H]1OC(C)=O | -20.8% [at 8.59 µM] |  |
| CC[N+]1(CCOC(=O)C(O)(c2ccccc2)c2ccccc2)CCCCC1 | 2.06% |  |
| CCN1C(=NCc2cc(OC)c(OC)c(OC)c2)NC(c2cccc(C(F)(F)F)c2)C(C(=O)OC)=C1C (stereo not drawn) | 12.8% [at 8.59 µM] |  |
| COc1ccc([C@H]2C[C@@H](n3cc(COC(=O)c4ccccc4)nn3)[C@H](O)CN2C(=O)c2cccs2)cc1 | 22.8% |  |
| CC1(C)O[C@@H](C(O)(c2ccccc2)c2ccccc2)[C@H](C(O)(c2ccccc2)c2ccccc2)O1 | -19% [at 8.59 µM] |  |
| C[C@H](CO)NS(=O)(=O)c1ccc(Br)cc1F | 10.2% |  |
